Reference: PubChem BioAssay (EPA / NIEHS)
Calls of active or inactive are those of the source. The calls were made as follows: active = hit-call score of the fitted dose curve at least 0.9, where 1 is the maximum; inactive = score below 0.9.

assay: CEETOX_H295R_CORTISOL: CeeTox H295R High-throughput Steroidogenesis Assay for Cortisol (AID 2283438); conditions: actives raise or lower the signal;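 also: cortisol secreted into medium quantified by LC-MS/MS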
Method: CEETOX_H295R is a cell-based, multiplexed-readout assay that uses H295R, a human adrenal gland cell line, with measurements taken at 48 hours after chemical dosing in a 96-well plate.CEETOX_H295R_CORTISOL is one of 23 assay component(s) measured or calculated from the CEETOX_H295R assay. It is designed to make measurements of hormone induction, a form of inducible reporter, as detected with absorbance signals by HPLC-MS-MS technology.Data from the assay component CEETOX_H295R_CORTISOL was analyzed into 1 assay endpoint. This assay endpoint, CEETOX_H295R_CORTISOL, was analyzed with bidirectional fitting relative to DMSO as the negative control and baseline of activity. Using a type of inducible reporter, gain or loss-of-signal activity using HPLC-MS-MS was used to understand synthesis of Cortisol in H295R cell line at 48hr of chemical exposure. To generalize the intended target to other relatable targets, this assay endpoint is annotated to the steroid hormone intended target family, where the subfamily is glucocorticoids.
Cell culture and media preparation procedures were conducted in accordance with OECD Test No. 456 guidelines, with minor modifications. H295R cells (ATCC CRL-2128) were expanded for 5 passages and frozen in batches in liquid nitrogen. Prior to the steroidogenesis assay, H295R cells were thawed and passed at least 4 times. The maximum passage was 10. Cells were maintained in a 1:1 mixture of DMEM/F12 supplemented with 5ml/L ITS+ Premix (BD Bioscience) and 12.5 ml/L Nu-Serum (BD Bioscience). After seeding cells into 96-well plates at 50-60% confluency, cells were allowed to adhere overnight. Prior to chemical testing, culture medium was replaced with 175 uL medium containing 10 uM forskolin to stimulate steroidogenesis for 48 hours. Following prestimulation, forskolin medium was replaced with medium containing test chemical solubilized in DMSO (ensuring a final concentration of 0.1% DMSO). Test chemicals were incubated for 48 hours, then the medium was removed and split into 2 vials containing approximately 75uL each, and stored at -80 C prior to hormone analysis. For steroid quantification, media samples were shipped to OpAns, LLC (Durham, NC) on dry ice, and samples were thawed to room temperature prior to liquid-liquid extraction. Steroid hormones were extracted from media samples using methyl tertbutyl ether (MTBE). An extra derivatization with dansyl chloride was included for estrogen (estrone and estradiol) detection only. Steroid hormones were separated by HPLC, eluted using a reverse phase C18 gradient with electrospray positive ionization, followed by quantification by tandem mass spectrometry (MS/MS). Data were acquired on a MassHunter Workstation Acquisition version B03.01 (Agilent Technologies, Inc.) and processed using MassHunter Quantitative Analysis for QQQ. Accuracy was determined for each hormone analyte from 3 standards to determine upper and lower limits of quantification (ULOQ and LLOQ, respectively) using a 7-point standard curve. Precision and accuracy of the extraction and quantification methods were calculated as the percent relative standard deviation (%RSD) of the spiked standards and percent spiked standard recovered, respectively. The goal was to achieve 100% accuracy (i.e., recover all spiked-in standard at quantification with minimal loss during run time) and good precision (i.e., have %RSD <15% to ensure reproducibility). Test medium was removed following chemical exposure, and cell viability was evaluated in the same wells by MTT. MTT procedures were as follows: after removal of test medium, 500 uL of 0.5 mg/ml of 3-[4,5-dimethylthiazol-2-y]2,5-diphenyltetrazoliumbromide solution was added to the cells. Following a 4-hour incubation at 37 C and 5% CO2 to allow formazan-crystal formation, the MTT solution was removed and blue formazan salt crystals were solubilized using 500uL anhydrous isopropanol with shaking for 20 minutes. […]

| Compound | outcome | AC50 |
| --- | --- | --- |
| C1=CCCC1 | inactive |  |
| Oc1ccc(Cl)cc1Cc1cc(Cl)ccc1O | inactive |  |
| O=C(C=Cc1ccccc1)OCc1ccccc1 | inactive |  |
| Cc1ccc(C(C)c2ccc(C)c(C)c2)cc1C | inactive |  |
| COCc1c(C(C)C)nc(C(C)C)c(/C=C/[C@@H](O)C[C@@H](O)CC(=O)O)c1-c1ccc(F)cc1 | inactive |  |
| C=COCCCC | inactive |  |
| COc1ccc2nc(N)sc2c1 | inactive |  |
| CCCCC/C=C\CCC=O | inactive |  |
| O=C(Nc1ccccc1SSc1ccccc1NC(=O)c1ccccc1)c1ccccc1 | inactive |  |
| CCOC(=O)Cc1cccc2ccccc12 | inactive |  |
| S=C(NC1CCCCC1)NC1CCCCC1 | inactive |  |
| C#CC1(O)CC[C@H]2[C@@H]3CCC4=CCCC[C@@H]4[C@H]3CC[C@@]21C (stereo not given in full) |  | 7.01 µM (active) |
| CO[Si](CCC1CCC2OC2C1)(OC)OC (stereo not given) | inactive |  |
| CCCCNc1ccc(NCCCC)c2c1C(=O)c1ccccc1C2=O | inactive |  |
| CCCCCCCCCCCCCOP(=O)(O)O | inactive |  |
